Source: PubChem BioAssay
Activity calls are given as the source filed them.

Experiments:
[1] = optical density shifts of acrAB sulA E. coli – strain DRC41, OD650, 48 h, E. coli filamentation inducer project, primary screen (AID 1152); conditions: higher = more signal, called active from +8 up or from −8 down;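 note: E. coli MC1000 strain DRC41 lacking acrAB efflux pump and sulA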
[2] = probe aLefty1 binding on compound microarray – biochemical, small-molecule microarray, 635/667 nm fluorescence, primary screen (AID 1153); conditions: higher = more signal;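 note: score merges spot fluorescence with signal-to-noise ratio from the scanned slide images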
[3] = plasmodial surface anion channel blockers, osmotic lysis – cell-based, P. falciparum Indochina, OD700, 1 h, primary screen (AID 1154); conditions: P. falciparum Indochina infected RBC osmotic lysis, higher = more signal, called active from +8 up or from −8 down
[4] = plasmodial surface anion channel blockers, osmotic lysis – cell-based, P. falciparum Indochina, OD700, 2 h, primary screen (AID 1155);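 note: lysis reports solute entry through the parasite surface anion channel PSAC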; conditions: P. falciparum Indochina infected erythrocytes, higher = more signal, called active from +8 up or from −8 down
[5] = changes in parasitized red cell lysis, either direction – P. falciparum Indochina, OD700, 3 h, PSAC antagonist project, primary screen (AID 1156); conditions: P. falciparum-infected erythrocytes, osmotic lysis, higher = more signal, called active from +8 up or from −8 down
[6] = plasmodial surface anion channel blockers, osmotic lysis – cell-based, P. falciparum Indochina, OD700, 18 h, primary screen (AID 1157); conditions: P. falciparum Indochina infected erythrocytes, osmotic lysis OD700, 18 h; higher = more signal, called active from +8 up or from −8 down
[7] = S6 kinase pathway phospho-S6 level changes – cell-based, A549, cytoblot, luminescence, serum-stimulated, primary screen (AID 1158); conditions: 5 h, higher = more signal;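 note: serum-stimulated A549 lung adenocarcinoma cells; signal is phosphorylated S6 detected by cytoblot immunostaining with HRP secondary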
[8] = molecular target: NADPH oxidase 2 (Homo sapiens) (UniProt P04839); assay: compounds shifting NOX2 Amplex Red fluorescence – cell-based, HEK293-NOX2, PMA-stimulated, NOX inhibitor project, primary screen (AID 1159); conditions: 45 min, higher = more signal, called active from +8 up or from −8 down; note: test concentration not given here
NADPH oxidase 2 (Homo sapiens), sequence (P04839 whole entry, looked up): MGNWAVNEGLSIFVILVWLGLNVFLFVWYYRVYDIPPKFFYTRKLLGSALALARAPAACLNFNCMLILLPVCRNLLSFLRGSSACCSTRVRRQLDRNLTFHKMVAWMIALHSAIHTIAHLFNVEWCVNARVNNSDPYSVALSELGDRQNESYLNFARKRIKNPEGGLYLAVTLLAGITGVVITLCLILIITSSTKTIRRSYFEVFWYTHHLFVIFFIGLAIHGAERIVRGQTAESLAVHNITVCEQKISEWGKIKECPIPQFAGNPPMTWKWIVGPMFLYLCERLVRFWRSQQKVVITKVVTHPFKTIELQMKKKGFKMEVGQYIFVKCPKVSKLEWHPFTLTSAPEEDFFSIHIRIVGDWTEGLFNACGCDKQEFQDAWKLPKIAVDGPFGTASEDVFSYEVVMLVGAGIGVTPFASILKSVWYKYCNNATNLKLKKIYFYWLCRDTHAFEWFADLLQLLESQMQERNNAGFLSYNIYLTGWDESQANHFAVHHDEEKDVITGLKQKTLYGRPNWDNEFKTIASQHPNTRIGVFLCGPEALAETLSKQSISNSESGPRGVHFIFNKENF

[9] = molecular target: NADPH oxidase 4 (Homo sapiens) (UniProt Q9NPH5); assay: compounds shifting NOX4 Amplex Red fluorescence – cell-based, HEK293-NOX4, tetracycline-induced, NOX inhibitor project, primary screen (AID 1160); conditions: HEK293-NOX4, Amplex Red H2O2 fluorescence, 45 min; higher = more signal, called active from +8 up or from −8 down
NADPH oxidase 4 (Homo sapiens), sequence (Q9NPH5 whole entry, looked up): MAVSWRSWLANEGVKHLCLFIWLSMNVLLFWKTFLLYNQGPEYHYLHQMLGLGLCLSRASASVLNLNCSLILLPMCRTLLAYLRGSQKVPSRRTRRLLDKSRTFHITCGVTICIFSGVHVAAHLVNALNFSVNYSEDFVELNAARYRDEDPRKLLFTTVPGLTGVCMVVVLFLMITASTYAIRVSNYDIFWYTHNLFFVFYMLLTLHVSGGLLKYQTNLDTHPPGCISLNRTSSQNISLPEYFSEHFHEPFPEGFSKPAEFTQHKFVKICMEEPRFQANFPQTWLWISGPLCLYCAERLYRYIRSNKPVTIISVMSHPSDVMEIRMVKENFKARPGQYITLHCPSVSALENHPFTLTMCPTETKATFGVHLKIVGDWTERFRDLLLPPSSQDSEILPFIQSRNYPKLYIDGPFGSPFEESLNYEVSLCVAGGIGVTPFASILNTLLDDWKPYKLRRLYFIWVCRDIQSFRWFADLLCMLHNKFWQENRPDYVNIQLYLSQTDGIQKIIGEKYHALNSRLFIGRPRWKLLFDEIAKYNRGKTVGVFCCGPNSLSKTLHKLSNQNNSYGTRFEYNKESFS

[10] = molecular target: NADPH oxidase 5 (Homo sapiens) (UniProt Q96PH1); assay: compounds shifting NOX5 Amplex Red fluorescence – cell-based, HEK293-NOX5, NOX inhibitor project, primary screen (AID 1161); conditions: HEK293-NOX5, ionomycin, 45 min, higher = more signal
NADPH oxidase 5 (Homo sapiens), sequence (Q96PH1 whole entry, looked up): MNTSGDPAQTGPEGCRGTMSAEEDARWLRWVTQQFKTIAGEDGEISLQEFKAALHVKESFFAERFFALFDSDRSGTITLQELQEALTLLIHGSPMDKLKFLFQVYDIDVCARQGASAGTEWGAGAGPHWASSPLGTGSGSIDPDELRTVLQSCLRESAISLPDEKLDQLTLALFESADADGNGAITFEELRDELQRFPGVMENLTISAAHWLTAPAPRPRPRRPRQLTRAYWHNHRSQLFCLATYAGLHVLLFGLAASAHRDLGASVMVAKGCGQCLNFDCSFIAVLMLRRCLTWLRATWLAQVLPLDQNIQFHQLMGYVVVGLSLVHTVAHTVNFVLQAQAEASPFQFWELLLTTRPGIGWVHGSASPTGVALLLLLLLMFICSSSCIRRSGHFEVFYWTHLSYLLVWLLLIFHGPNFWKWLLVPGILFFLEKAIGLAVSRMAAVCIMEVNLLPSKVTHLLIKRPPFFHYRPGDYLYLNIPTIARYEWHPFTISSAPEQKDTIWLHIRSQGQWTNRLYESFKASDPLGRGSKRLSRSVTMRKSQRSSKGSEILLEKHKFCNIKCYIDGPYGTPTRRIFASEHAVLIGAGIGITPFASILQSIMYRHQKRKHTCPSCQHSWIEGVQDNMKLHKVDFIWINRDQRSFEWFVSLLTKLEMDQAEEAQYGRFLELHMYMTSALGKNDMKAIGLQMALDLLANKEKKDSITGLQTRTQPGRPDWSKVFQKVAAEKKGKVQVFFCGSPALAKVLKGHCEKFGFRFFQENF

| Compound | z-score [1] | composite z-score [2] | z-score [3] | z-score [4] | z-score [5] | z-score [6] | z-score [7] | z-score [8] | z-score [9] | z-score [10] |
| --- | --- | --- | --- | --- | --- | --- | --- | --- | --- | --- |
| O=C1OCCC=C[C@H]2OC34C=CCN(Cn5nnc6ccccc65)C(=O)[C@H]3N(CCCO)C(=O)[C@@H]4C12 (stereo not given in full) | 1.24 (inactive) | -0.321 | 0.502 (inactive) | -1.23 (inactive) | 1.65 (inactive) | -1.32 (inactive) | 0.601 | 0.813 (inactive) | -0.341 (inactive) | -1.35 |
| CC(C)[Si](C#CCCCC#N)(O[C@H](c1ccccc1)c1cn(Cc2ccccc2)nn1)C(C)C | 1.99 (inactive) | -0.253 | 1.05 (inactive) | 0.0907 (inactive) | 0.866 (inactive) | 0.137 (inactive) | 0.249 | -0.502 (inactive) | 0.912 (inactive) | 0.536 |
| C=CCN1C(=O)[C@]2(CCC(=O)OC(C)(C)C)N=C(c3ccc(OCCCO)cc3)O[C@@H]2c2ccccc21 | 0.736 (inactive) | 0.576 | 34.1 (active) | 32.3 (active) | 2.29 (inactive) | 12.1 (active) | 0.708 | -2.67 (inactive) | 0.56 (inactive) | -0.299 |
| COc1ccc(C#Cc2ccc3c(c2)[C@]2(C(=O)N3)[C@H](c3ccc(O)cc3)N3[C@H](c4ccccc4)[C@H](c4ccccc4)OC(=O)[C@H]3[C@@H]2C(=O)Nc2nc3ccccc3s2)cc1 | 1.38 (inactive) | 0.0994 | 0.92 (inactive) | 0.347 (inactive) | 2.43 (inactive) | 0.59 (inactive) | 0.498 | 1.13 (inactive) | -0.838 (inactive) | -1.34 |
| C=CCOC(=O)[C@@]1(Cc2ccccc2)C[C@H]2CO[C@H](c3ccc(OC)cc3)N2C1=O | -0.0282 (inactive) | -0.338 | 1.36 (inactive) | 0.522 (inactive) | -0.256 (inactive) | 0.0894 (inactive) | -0.673 | 0.826 (inactive) | -0.213 (inactive) | -1.93 |
| CC(C)N1C(=O)C[C@@](C(=O)NC2CC2)(c2ccc([N+](=O)[O-])cc2)[C@H]1c1ccc(CO)cc1 | 1.3 (inactive) | -0.231 | 2.45 (inactive) | -0.224 (inactive) | 2.85 (inactive) | -0.9 (inactive) | 2.28 | -0.281 (inactive) | -1.89 (inactive) | -1.78 |
| CO[C@H]1O[C@H](CO)[C@@H](OC(=O)CCc2ccccc2)[C@@H]2OC(=O)[C@@H](Cc3ccccc3)C/C=C/C[C@H](Cc3ccccc3)C(=O)O[C@@H]12 | 0.453 (inactive) | -0.0054 | 4.5 (inactive) | 0.829 (inactive) | 1.23 (inactive) | 0.546 (inactive) | 0.658 | -4.56 (inactive) | -0.97 (inactive) | -2 |
| O=C(c1ccccc1)N1C(=O)[C@]2(Cc3ccccc31)N=C(c1ccc(OCCCO)cc1)O[C@@H]2c1ccccc1 | -0.857 (inactive) | 0.297 | 21.9 (active) | 8.53 (active) | 0.0521 (inactive) | 1.35 (inactive) | -0.203 | 0.491 (inactive) | -0.703 (inactive) | -1.77 |
| CCOC(=O)C1=C[C@@H](C(C)C)N(S(=O)(=O)c2ccc(C)cc2)[C@H]1c1ccc(C(F)(F)F)cc1 | -1.58 (inactive) | 0.2 | 0.172 (inactive) | 0.279 (inactive) | -0.422 (inactive) | 0.0209 (inactive) | -0.696 | -0.116 (inactive) | 0.024 (inactive) | 0.599 |
| C=CC[C@@]1(C(=O)NCCCOC)N=C(c2ccc(OCCCO)cc2)O[C@@H]1c1ccccc1 | 1.3 (inactive) | 0.611 | 21.7 (active) | 7.55 (inactive) | 1.32 (inactive) | 0.406 (inactive) | 1.54 | -0.393 (inactive) | 0.523 (inactive) | 0.754 |
| CCCCNC(=O)c1ccc(C#CC(C)(C)C)c(OC(C)=O)c1 | 0.567 (inactive) | -0.148 | 4.63 (inactive) | 0.802 (inactive) | 2.09 (inactive) | 0.181 (inactive) | 0.355 | -0.137 (inactive) | 0.344 (inactive) | 0.416 |
| CC(C)c1ccc(NN2C(C(O)c3ccc(F)cc3)C=CC3C(=O)N(c4ccccc4)C(=O)C32)cc1 (stereo not given) | -0.601 (inactive) | 0.498 | 3.82 (inactive) | 1.76 (inactive) | 0.0964 (inactive) | 1.44 (inactive) | -1.05 | -1.15 (inactive) | -2.78 (inactive) | -2.6 |
| O=C1N(Cc2ccccc2)c2ccccc2C[C@]12N=C(c1ccc(OCCCO)cc1)O[C@@H]2c1ccccc1 | -0.522 (inactive) | -0.0968 | 24.8 (active) | 15.7 (active) | 1.41 (inactive) | 2.71 (inactive) | -0.027 | -0.73 (inactive) | 0.472 (inactive) | 0.0935 |
| CC(CO)N1C(=O)[C@@H]2[C@H]3C(=O)OCC=C[C@H]3OC23C=CCN(Cn2nnc4ccccc42)C(=O)[C@@H]13 (stereo not given in full) | -0.597 (inactive) | -0.147 | 0.638 (inactive) | 0.359 (inactive) | 0.029 (inactive) | 0.0866 (inactive) | -0.0773 | 0.698 (inactive) | 0.672 (inactive) | 1.78 |
| CCOc1cc(C(O)C2C=CC3C(=O)NC(=O)C3N2Nc2ccc(Cl)cc2Cl)ccc1O (stereo not given) | -1.36 (inactive) | -0.101 | 0.588 (inactive) | 0.0352 (inactive) | 0.0675 (inactive) | 1.1 (inactive) | -1.04 | -1.26 (inactive) | -1.88 (inactive) | -2.05 |
| O=c1cccc(-c2ccc([N+](=O)[O-])cc2)o1 | 0.609 (inactive) | -0.241 | 0.687 (inactive) | -0.129 (inactive) | 0.0448 (inactive) | -1.08 (inactive) | 0.248 | 0.304 (inactive) | 0.542 (inactive) | 0.0589 |
| [N-]=[N+]=Nc1ccccc1C[C@@]1(C(=O)N2CCOCC2)N=C(c2ccc(OCCCO)cc2)O[C@@H]1c1ccccc1 | 0.345 (inactive) | -0.88 | 28.5 (active) | 23.8 (active) | 3.6 (inactive) | 2.07 (inactive) | -0.0419 | 0.437 (inactive) | 0.265 (inactive) | -1.66 |
| COCCCNC(=O)[C@@]1(Sc2ccc(C)cc2)CC(=O)N(C2Cc3ccccc3C2)[C@@H]1c1ccc(CO)cc1 | 0.625 (inactive) | 0.0653 | 1.86 (inactive) | -0.562 (inactive) | 1.03 (inactive) | -1.78 (inactive) | 2.12 | 0.00261 (inactive) | -0.107 (inactive) | -1.76 |
| [N-]=[N+]=Nc1ccccc1C[C@]1(C(=O)N2CCOCC2)COC(c2ccc(OCCCO)cc2)=N1 | 1.59 (inactive) | 0.401 | 24.6 (active) | 7.83 (inactive) | 1.52 (inactive) | -0.779 (inactive) | 0.779 | -3.84 (inactive) | -0.00663 (inactive) | -1.73 |
| O=C1O[C@H](c2ccccc2)[C@H](c2ccccc2)N2[C@H]1[C@@H](C(=O)O)[C@]1(C(=O)Nc3ccc(C#CCCO)cc31)[C@H]2c1ccccc1OCCO | -0.443 (inactive) | 0.0026 | 0.396 (inactive) | -0.353 (inactive) | -1.27 (inactive) | 0.173 (inactive) | -0.0545 | 1.93 (inactive) | 0.226 (inactive) | 0.636 |
| CCOC(=O)C[C@H]1[C@H](OC(=O)Cc2ccc3c(c2)OCO3)[C@@H](NC(=O)c2ccc3ccccc3n2)c2cc(OCCCO)ccc2N1C(=O)c1ccc2ccccc2n1 | 3.01 (inactive) | 0.103 | 15.8 (active) | 2.25 (inactive) | -1.37 (inactive) | -0.0077 (inactive) | 1.3 | 0.11 (inactive) | 0.204 (inactive) | -2.65 |
| COc1ccc(CCNC(=O)[C@@]2(Cc3ccccc3I)c3ccccc3C(=O)N(C3CCCCC3)[C@H]2c2ccc(CO)cc2)cc1 | 0.535 (inactive) | -0.104 | 3.52 (inactive) | 0.502 (inactive) | 1.27 (inactive) | -0.31 (inactive) | 3.35 | 0.189 (inactive) | -1.09 (inactive) | -2.19 |
| CC(C)C[C@@H]1NC(=O)[C@@H]2C[C@H](C(=O)NCCCCCCN)[C@H](c3cccc(OCCO)c3)N2C1=O | 0.831 (inactive) | 0.393 | 3.69 (inactive) | 0.73 (inactive) | 3.36 (inactive) | 0.227 (inactive) | -0.256 | 2.24 (inactive) | 1.36 (inactive) | 1.99 |
| CC(C)(C)OC(=O)CC[C@@]1(C(=O)NCC(O)CO)N=C(c2ccc(OCCCO)cc2)O[C@@H]1c1ccccc1CN=[N+]=[N-] (stereo not given in full) | 0.399 (inactive) | 0.258 | 25.3 (active) | 5.67 (inactive) | 0.814 (inactive) | 0.936 (inactive) | 0.906 | 1.18 (inactive) | 0.87 (inactive) | 0.416 |
| COC(=O)[C@@]1(Cc2ccc(F)cc2)[C@H]2c3cc(C(=O)N4CCCC4)n(Cc4ccc(C)c(F)c4F)c3C[C@H]2CN1C(=O)c1ccccc1 | -1.31 (inactive) | 0.746 | 5.03 (inactive) | 0.806 (inactive) | 0.598 (inactive) | 1.06 (inactive) | -0.389 | -4.01 (inactive) | -7.95 (inactive) | -7.01 |
| CC(C)NC(=O)[C@@]1(C)c2ccccc2C(=O)N(Cc2ccc(OC(F)(F)F)cc2)[C@H]1c1ccc(CO)cc1 | -0.362 (inactive) | 0.0004 | 2.96 (inactive) | 0.857 (inactive) | 1.89 (inactive) | 0.254 (inactive) | 0.0795 | 0.415 (inactive) | -0.667 (inactive) | 1.99 |
| Cc1ccc(S[C@]2(C(=O)O)CC(=O)N(C3CCCCC3)[C@@H]2c2ccc(CO)cc2I)cc1 | 0.263 (inactive) | 0.32 | 9.32 (active) | 0.692 (inactive) | 0.796 (inactive) | 0.99 (inactive) | 0.0559 | 3.66 (inactive) | -2.04 (inactive) | -1.86 |
